Cruzain inh noDet: blocks cruzain activity in detergent-free assay; purified cruzain, Z-FR-AMC fluorescence, no detergent; Potency, µM, usual class: inhibitors; hit rate 2.3% among 200,000; note: nearly all actives have a fitted effect of over 40% in size
Target sequence (P25779 123-467 limits assumed): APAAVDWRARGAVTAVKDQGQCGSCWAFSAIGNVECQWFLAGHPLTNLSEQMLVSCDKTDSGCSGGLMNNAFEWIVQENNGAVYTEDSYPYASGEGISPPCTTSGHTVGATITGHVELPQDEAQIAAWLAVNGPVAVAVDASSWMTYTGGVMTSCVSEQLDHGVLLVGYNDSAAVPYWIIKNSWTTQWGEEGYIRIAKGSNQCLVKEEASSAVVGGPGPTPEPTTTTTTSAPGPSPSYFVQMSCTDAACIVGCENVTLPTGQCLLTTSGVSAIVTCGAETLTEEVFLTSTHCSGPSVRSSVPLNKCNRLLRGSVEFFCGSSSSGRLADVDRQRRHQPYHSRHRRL
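Detergent-free condition (0.00005% Triton X-100) in acetate buffer pH 5.5 with DTT. 1.5 nM enzyme and compound were pre-mixed 15 min, then 2 uM Z-FR-AMC substrate added; reaction progress from fluorescence change between first and third reads (60 s).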
Cruzain inh Det: blocks cruzain activity in presence of Triton detergent; AID 1478; hit rate 0.43% among 200,000; P25779; Potency, µM, hits mostly inhibitors; purified cruzain, Z-FR-AMC fluorescence, 0.01% Triton; note: nearly all actives have a fitted effect of over 40% in size
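Z-FR-AMC hydrolysis (2 uM substrate) by cruzain (1.5 nM) monitored kinetically at ex 360/em 450 nm after 15 min room-temperature compound exposure; 0.01% Triton X-100, pH 5.5, 5 mM DTT.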
Hits are given with their value; n = inactive; u = inconclusive. An excerpt weighted towards active compounds, which were near 2.6% of everything screened. Calls come from the whole dose curve; as a rule, active = well fitted curve in the direction sought with a large enough effect; inconclusive = small, poorly fitted or top-dose-only effect, or another doubt; inactive = no such curve, though single readings can be large; an effect the other way counts as inactive or inconclusive.

SMILES	Cruzain inh noDet	Cruzain inh Det
CCOC(=O)c1cc2ccccc2n1CCN(CC)CC	n	n
C/C(=C\C(=O)c1cccnc1)Nc1ccc(C(=O)O)cc1	n	n
CCC(C)C(=O)Nc1nc(C)c(-c2csc(Nc3ccc(Cl)cc3)n2)s1 (stereo not given)	3.98µM	n
Cn1c(=O)c2[nH]cnc2n(C)c1=O.[CH2-][C@H](Cc1cccc2cc(C(=O)O)c(=O)oc12)OC.[Hg].[OH-]	n	n
COc1cc(OC)cc(-c2nc3ccccc3c(=O)n2OC(=O)c2ccccc2C)c1	n	n
CC(Sc1nnc(Nc2ccccc2)s1)C(=O)NC1CCCc2ccccc21 (stereo not given)	n	n
CC1=CN2C(=N)/C(=C/c3cn(CCCOc4ccccc4C)c4ccccc34)C(=O)N=C2S1	3.2µM	n
COc1cccc(/C=N/NC(=O)c2cnccn2)c1	n	n
CC(=O)c1cccc(NC(=O)[C@H]2O[C@@H]3OC(C)(C)O[C@@H]3[C@H]3OC(C)(C)O[C@H]32)c1	n	n
CN(C)S(=O)(=O)c1cccc(N=C2NN=C(c3ccccc3)CS2)c1	32µM	n
O=C(c1cc(-c2cccs2)nc2ccccc12)N1CCN(S(=O)(=O)c2ccccc2)CC1	u	n
O=C(CSc1nnc(SCc2cccc3ccccc23)s1)N/N=C/C=C/c1ccccc1[N+](=O)[O-]	10µM	n
CCc1nc2sc3ccccc3c(=O)c2c(=O)n1Cc1ccco1	n	n
Cc1ccc(CCNC(=O)c2c[nH]c3ccc(S(=O)(=O)Nc4cccc(C(F)(F)F)c4)cc3c2=O)cc1	n	n
O=c1oc2c(CN3CCOCC3)c(O)c(Cl)cc2c2c1CCCC2	u	28.2µM
CCOCCCn1c(=N)c(C(=O)NCc2ccccc2)cc2c(=O)n3ccccc3nc21	n	n
COc1ccc(-c2cc(C#N)nc(Oc3ccc(Cl)cc3)n2)cc1	25.1µM	28.2µM
CCOC(=O)c1c(-c2ccc(Br)cc2)csc1NC(=O)c1ccc(F)cc1	n	n
CN1/C(=C\C=N\NC(=O)c2ccc(O)cc2)C(C)(C)c2ccccc21	20µM	u
O=C(NC1CCCCC1)c1cc(-c2ccco2)on1	n	n
Clc1ccc(-c2nnc(C34CC5CC(CC(C5)C3)C4)o2)cn1	n	n
O=C(Nc1ccc2oc(-c3ccccc3)nc2c1)c1ccc2ccccc2c1	n	n
CCCOc1ccc(N2C(=O)CC(NCCNc3ccc(S(=O)(=O)CC)cc3)C2=O)cc1 (stereo not given)	u	n
CCCc1cc(=O)oc2c(CN3CCN(C)CC3)c(O)c(Cl)cc12	u	32µM
COc1cccc(NC(=O)N(CCCN2CCOCC2)C(C)c2cc3cccc(OC)c3o2)c1 (stereo not given)	n	n
SMILES	Cruzain inh noDet	Cruzain inh Det
COc1ccccc1NS(=O)(=O)c1cc(NC(=O)c2cccs2)ccc1N1CCCC1	u	n
CC(C)NC(=O)c1cc2nc(-c3ccco3)cc(C(F)(F)F)n2n1	n	n
COc1ccc(/C=N/c2c(-c3ccc(OC)cc3)nc3n2CCS3)cc1	u	n
COc1ccc2c(c1)[nH]c1c(Cl)ncnc12	n	n
CCCOc1ccccc1N/C(=N/c1nc(C)cc(C)n1)NC(=O)Nc1ccc(Cl)cc1	7.9µM	n
Cc1ccc(C)c(CN2C(=O)C3(c4ccccc42)N(c2ccc(Cl)cc2)C(=O)CS3(=O)=O)c1 (stereo not given)	3.2µM	n
Cc1nc2ccn(Cc3cccs3)c(=O)c2cc1C(=O)Nc1ccccc1	n	n
COc1ccccc1/C=C/C=N/n1c(-c2ccc(C)cc2)n[nH]c1=S	10µM	n
N#CC1=C(N)Oc2c(ccc3ccccc23)C1c1ccsc1 (stereo not given)	n	n
Cn1c(=O)oc2cc(S(=O)(=O)NCCC(=O)NC3CCCC3)ccc21	n	n
O=[N+]([O-])c1cc(/C=N/O)ccc1SCc1ccccc1	u	n
CCOC(=O)C1=C(c2ccccc2)N=c2s/c(=C\c3ccc(O)cc3)c(=O)n2C1c1cccs1 (stereo not given)	13µM	n
COc1ccc(/C=N/Nc2ccc(C(F)(F)F)cc2[N+](=O)[O-])cc1	n	n
Cc1ccc2[nH]c(=O)c(CN(Cc3nnnn3Cc3ccccc3)C3CCCC3)cc2c1	n	n
CN1/C(=C\C=Nc2ccccc2)C(C)(C)c2ccccc21	n	n
O=C(CSc1ccccc1)Nc1ccc(N2CCN(c3ccccc3)CC2)c(F)c1	12.6µM	n
CN(C)c1ccc(CNC(=O)C2CCCN(S(=O)(=O)c3ccc4c(ccn4C)c3)C2)cc1 (stereo not given)	n	n
C=CCn1c(=N)c(C(=O)NCCCOC)cc2c(=O)n3ccccc3nc21	25µM	32µM
Nc1ccc(-c2nc3ccccc3[nH]2)cc1	n	n
O=C(Nc1ccc(F)cc1F)N1CCCCC1c1cccnc1 (stereo not given)	n	n
NC(=O)C1(N2CCCCC2)CCN(Cc2ccccc2Cl)CC1	n	n
O=S(=O)(c1ccc(Br)cc1)N1CCN(S(=O)(=O)c2ccc(Br)cc2)CC1	n	n
COc1ccc(C2CC(c3cccs3)=NN2C(=O)CSc2nc3c(cnn3-c3ccccc3)c(=O)[nH]2)cc1 (stereo not given)	31.6µM	n
COc1ccccc1NC(=O)c1ccc(S(=O)(=O)N2CCCC2)cc1	n	n
COc1cccc(NC(=O)Cn2c(=O)n(CCc3ccc(OC)c(OC)c3)c(=O)c3ccccc32)c1	n	n
